Results from PubChem BioAssay (Tox21).
Records with an inconclusive call do not appear. The source made the active and inactive calls. Unless noted, calls come from the whole dose curve; as a rule, active = well fitted curve in the direction sought with a large enough effect in the repeat runs; inconclusive = weak or mixed curves; inactive = no such curve, though single readings can be large; an effect the other way counts as inactive or inconclusive.

What was measured:
[1] = qHTS assay to identify small molecule antagonists of the glucocorticoid receptor (GR) signaling pathway - cell viability counter screen (AID 720693); note: nearly all actives have a fitted effect of over 55% in size
[2] = qHTS assay to identify small molecule antagonists of the androgen receptor (AR) signaling pathway - cell viability counter screen (AID 743033; note: nearly all actives have a fitted effect of over 45% in size)
[3] = qHTS assay to identify small molecule antagonists of the androgen receptor (AR) signaling pathway using the MDA cell line - cell viability counter screen (AID 743041; note: nearly all actives have a fitted effect of over 45% in size)
Procedure, shortened: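 In this qHTS counter assay, fluorescence intensity after CellTiter-Fluor addition indicated viability of MDA-kb2 AR-luc cells given compounds and R1881 for 16 h at 37C.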

[4] = qHTS assay to identify small molecule antagonists of the thyroid receptor (TR) signaling pathway - cell viability counter screen (AID 743064); note: nearly all actives have a fitted effect of over 50% in size; note: potency is the fitted concentration of half-maximal effect
Procedure, shortened: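 In rat pituitary GH3.TRE-Luc reporter cells co-exposed to compound and 1 nM T3 for 23.5 h, cytotoxicity was assessed with CellTiter-Fluor in the same wells, read by fluorescence.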

[5] = qHTS assay to identify small molecule antagonists of the thyroid receptor (TR) signaling pathway (AID 743065); note: nearly all actives have a fitted effect of over 55% in size; note: potency is the fitted concentration of half-maximal effect; for activity, negative = inhibition: series mostly up to about 70 µM
Procedure, shortened: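 GH3.TRE-Luc rat pituitary cells carrying two TR response elements driving luciferase were plated for 4 h, given compound plus 1 nM T3 (final), and incubated 23.5 h at 37 C. ONE-Glo luminescence measured reporter inhibition; CellTiter-Fluor fluorescence tracked cytotoxicity.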

[6] = test system: thyroid hormone receptor (rat, GH3 cells); experiment: qHTS assay to identify small molecule agonists of the thyroid receptor (TR) signaling pathway (AID 743066; calls by dose curve)
[7] = target: Estrogen receptor (Homo sapiens) (UniProt P03372); experiment: qHTS assay to identify small molecule antagonists of the estrogen receptor alpha (ER-alpha) signaling pathway (AID 743069; active = well fitted curve in the direction sought with a large enough effect in the signal ratio in the repeat runs, not every such curve was filed as active; the % refers to the signal ratio)
Procedure, shortened: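 A 17beta-estradiol challenge was applied right after compound transfer to ER-alpha-UAS-bla HEK293 cells previously kept in charcoal-stripped serum. Plates stood 18 hr at 37C and 5% CO2; fluorescence was read following 2 hr FRET substrate loading at room temperature.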

[8] = qHTS assay to identify small molecule antagonists of the estrogen receptor alpha (ER-alpha) signaling pathway - cell viability counter screen (AID 743074; calls by dose curve;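 note: HEK293 cells carrying ER-alpha-UAS-bla reporter stimulated with 17beta-estradiol; nearly all actives have a fitted effect of over 45% in size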)
[9] = target: Estrogen receptor (Homo sapiens) (UniProt P03372); experiment: qHTS assay to identify small molecule agonists of the estrogen receptor alpha (ER-alpha) signaling pathway using the BG1 cell line (AID 743079); note: nearly all actives have a fitted effect of over 20% in size; note: potency is the fitted concentration of half-maximal effect
[10] = qHTS assay to identify small molecule antagonists of the estrogen receptor alpha (ER-alpha) signaling pathway using the BG1 cell line (AID 743080; calls by dose curve;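 note: BG1 cells stimulated with 17beta-estradiol alongside compound; series mostly up to about 70 µM; nearly all actives have a fitted effect of over 25% in size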)
Procedure, shortened: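 Quantitative HTS on the Tox21 10K library: BG1 cells with endogenous ER-alpha and ERE-luciferase reporter, 17beta-estradiol stimulation, 21.5 h compound exposure, luminescence endpoint with parallel fluorescence cytotoxicity counter-read.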

[11] = qHTS assay to identify small molecule antagonists of the estrogen receptor alpha (ER-alpha) signaling pathway using the BG1 cell line - cell viability counter screen (AID 743081);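 note: compound given together with 17beta-estradiol as the ER stimulus; series mostly up to about 70 µM; nearly all actives have a fitted effect of over 45% in size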
[12] = target: Aromatase (Homo sapiens) (UniProt P11511); experiment: qHTS assay to identify aromatase inhibitors (AID 743083); note: series mostly up to about 70 µM; nearly all actives have a fitted effect of over 55% in size
[13] = qHTS assay to identify aromatase inhibitors - cell viability counter screen (AID 743084);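 note: cells stimulated with testosterone during compound exposure; nearly all actives have a fitted effect of over 55% in size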; note: potency is the fitted concentration of half-maximal effect
[14] = target: Estrogen receptor (Homo sapiens) (UniProt P03372); experiment: qHTS assay to identify small molecule agonists of the estrogen receptor alpha (ER-alpha) signaling pathway (AID 743075; calls by dose curve;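 note: HEK293 GripTite cells with ER-alpha and UAS-driven beta-lactamase reporter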)
[15] = qHTS assay for identifying genotoxic compounds that show differential cytotoxicity against isogenic chicken DT40 cell lines with known DNA damage response pathways - Rev3 mutant cell line (AID 743014); note: nearly all actives have a fitted effect of over 55% in size; note: potency is the fitted concentration of half-maximal effect
[16] = qHTS assay for identifying genotoxic compounds that show differential cytotoxicity against isogenic chicken DT40 cell lines with known DNA damage response pathways - Rad54/Ku70 mutant cell line (AID 743015); note: nearly all actives have a fitted effect of over 60% in size; note: potency is the fitted concentration of half-maximal effect
[17] = qHTS assay for identifying genotoxic compounds that show differential cytotoxicity against isogenic chicken DT40 cell lines with known DNA damage response pathways - wild type cell line (AID 743012); note: nearly all actives have a fitted effect of over 60% in size; note: potency is the fitted concentration of half-maximal effect
Procedure, shortened: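 Viability by ATP luminescence (CellTiter-Glo, 30 min RT) after 40 h compound treatment at 37 C/5% CO2, using 300 parental DNA repair-proficient DT40 cells per well.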

[18] = target: Androgen receptor (Homo sapiens) (UniProt P10275); experiment: qHTS assay to identify small molecule antagonists of the androgen receptor (AR) signaling pathway (AID 743035; active = well fitted inhibition curve with a large enough effect in the signal ratio in the repeat runs, not every such curve was filed as active; the % refers to the signal ratio)
Procedure, shortened: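 Antagonist mode: AR-bla HEK293 cells co-treated with test compounds and agonist R1881 for 16 h at 37C, 5% CO2. Beta-lactamase activity read as FRET fluorescence after 2 h room-temperature substrate loading.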

[19] = target: Androgen receptor (Homo sapiens) (UniProt P10275); experiment: qHTS assay to identify small molecule agonists of the androgen receptor (AR) signaling pathway (AID 743036; active = well fitted activation curve with a large enough effect in the signal ratio in the repeat runs, with a control signal flat, not every such curve was filed as active; the % refers to the signal ratio)
Procedure, shortened: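 Cell-based FRET reporter assay: HEK293 line with a UAS-beta-lactamase construct, compounds added in DMSO, 16 h exposure at 37C, then 2 h substrate step at room temperature and fluorescence intensity read.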

[20] = target: Androgen receptor (Homo sapiens) (UniProt P10275); experiment: qHTS assay to identify small molecule antagonists of the androgen receptor (AR) signaling pathway using the MDA cell line (AID 743042; note: nearly all actives have a fitted effect of over 55% in size)
Procedure, shortened: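 MDA-kb2 cells (human breast carcinoma, stably carrying an MMTV-luciferase reporter responsive to AR and GR) were plated at 3,000 cells/well and preincubated 5 hr at 37C, then given compound plus R1881 agonist for 16 h. ONE-Glo luminescence was read.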
% is set by controls: 0 for no effect and ±100 for the full control effect.

Chain of Androgen receptor (Homo sapiens) (P10275 whole entry, looked up): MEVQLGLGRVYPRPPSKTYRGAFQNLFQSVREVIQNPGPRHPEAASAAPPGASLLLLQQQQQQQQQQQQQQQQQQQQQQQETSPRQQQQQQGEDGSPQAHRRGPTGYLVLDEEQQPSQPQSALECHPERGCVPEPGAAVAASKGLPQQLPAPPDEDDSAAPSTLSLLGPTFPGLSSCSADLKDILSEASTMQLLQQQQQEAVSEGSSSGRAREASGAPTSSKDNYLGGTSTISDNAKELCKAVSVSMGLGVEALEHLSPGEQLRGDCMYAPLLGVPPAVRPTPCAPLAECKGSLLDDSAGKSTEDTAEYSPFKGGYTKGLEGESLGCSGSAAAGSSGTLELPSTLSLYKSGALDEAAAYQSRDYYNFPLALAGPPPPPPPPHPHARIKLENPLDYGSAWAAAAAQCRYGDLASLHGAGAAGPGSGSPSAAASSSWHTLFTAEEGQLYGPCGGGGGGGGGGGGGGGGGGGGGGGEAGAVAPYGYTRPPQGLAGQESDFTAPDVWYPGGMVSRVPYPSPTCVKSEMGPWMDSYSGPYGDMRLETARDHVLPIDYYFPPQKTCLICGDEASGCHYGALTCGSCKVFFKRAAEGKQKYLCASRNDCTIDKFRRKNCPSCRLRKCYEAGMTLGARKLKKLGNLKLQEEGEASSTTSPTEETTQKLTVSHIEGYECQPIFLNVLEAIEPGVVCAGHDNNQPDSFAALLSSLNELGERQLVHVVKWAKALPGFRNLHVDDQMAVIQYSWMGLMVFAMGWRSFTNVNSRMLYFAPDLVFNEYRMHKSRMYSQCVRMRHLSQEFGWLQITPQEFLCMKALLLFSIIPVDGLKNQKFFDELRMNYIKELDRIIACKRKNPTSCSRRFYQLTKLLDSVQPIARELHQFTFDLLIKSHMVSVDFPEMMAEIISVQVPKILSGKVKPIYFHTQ
Chain of Aromatase (Homo sapiens) (P11511 whole entry, looked up): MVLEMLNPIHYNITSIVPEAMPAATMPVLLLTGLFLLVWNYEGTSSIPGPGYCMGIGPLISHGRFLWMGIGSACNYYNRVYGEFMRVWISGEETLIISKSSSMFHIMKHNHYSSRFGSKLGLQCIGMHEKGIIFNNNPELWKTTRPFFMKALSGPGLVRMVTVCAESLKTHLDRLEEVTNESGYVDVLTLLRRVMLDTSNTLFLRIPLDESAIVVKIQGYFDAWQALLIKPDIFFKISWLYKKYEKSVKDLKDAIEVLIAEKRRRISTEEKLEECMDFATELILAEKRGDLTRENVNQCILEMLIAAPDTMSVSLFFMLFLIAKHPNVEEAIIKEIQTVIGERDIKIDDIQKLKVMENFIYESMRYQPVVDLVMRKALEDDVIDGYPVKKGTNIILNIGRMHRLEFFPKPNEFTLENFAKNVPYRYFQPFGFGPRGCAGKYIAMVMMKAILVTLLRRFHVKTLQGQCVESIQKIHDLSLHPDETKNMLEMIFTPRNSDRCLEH
Chain of Estrogen receptor (Homo sapiens) (P03372 whole entry, looked up): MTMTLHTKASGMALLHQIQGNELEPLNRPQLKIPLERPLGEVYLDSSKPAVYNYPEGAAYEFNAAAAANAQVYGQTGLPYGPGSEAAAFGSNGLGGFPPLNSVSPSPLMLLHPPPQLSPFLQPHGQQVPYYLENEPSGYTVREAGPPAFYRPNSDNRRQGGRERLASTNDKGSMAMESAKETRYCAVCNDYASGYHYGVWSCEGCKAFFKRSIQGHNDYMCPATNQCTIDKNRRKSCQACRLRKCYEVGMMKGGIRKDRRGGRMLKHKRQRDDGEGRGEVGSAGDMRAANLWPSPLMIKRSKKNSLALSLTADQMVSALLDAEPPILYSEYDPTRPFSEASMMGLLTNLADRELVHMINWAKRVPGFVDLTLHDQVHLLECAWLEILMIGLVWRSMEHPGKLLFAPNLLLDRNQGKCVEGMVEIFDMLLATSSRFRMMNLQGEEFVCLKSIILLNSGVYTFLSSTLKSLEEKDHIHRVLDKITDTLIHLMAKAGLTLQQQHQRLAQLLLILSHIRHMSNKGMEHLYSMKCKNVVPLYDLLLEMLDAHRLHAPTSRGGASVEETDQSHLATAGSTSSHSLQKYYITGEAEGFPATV

ICCc1ccccc1
inactive: outcome [1] | outcome [2] | Potency [3] | Potency [4] | Potency [5] | outcome [6] | Potency [7] | Potency [8] | Potency [9] | outcome [10] | Potency [11] | Potency [12] | Potency [13]

COc1ccc(Nc2ccc(OC)cc2)cc1
inactive: outcome [1] | outcome [2] | Potency [3] | Potency [4] | Potency [5] | outcome [6] | Potency [7] | Potency [8] | outcome [14] | Potency [11] | Potency [12] | Potency [13]
active: Potency [9] 3.93 µM

CN(C)CC[C@@H](c1ccc(Cl)cc1)c1ccccn1
inactive: outcome [1] | Potency [15] | Potency [16] | outcome [2] | Potency [3] | outcome [6]

O=c1[nH]cnc2c1ncn2[C@@H]1O[C@H](CO)[C@@H](O)[C@H]1O
inactive: Potency [16] | outcome [2] | Potency [3] | Potency [4] | Potency [5] | outcome [6] | Potency [8] | Potency [11] | Potency [12] | Potency [13]

OCc1c2ccccc2cc2ccccc12
active: Potency [9] 54.6 µM
inactive: outcome [1] | outcome [2] | Potency [3] | Potency [4] | Potency [8] | outcome [14] | Potency [11] | Potency [12] | Potency [13]

CCCCCCCOC(=O)CCC
inactive: outcome [1] | Potency [16] | outcome [2] | Potency [3] | Potency [4] | Potency [5] | outcome [6] | Potency [7] | Potency [8] | outcome [14] | Potency [9] | outcome [10] | Potency [11] | Potency [12] | Potency [13]

CCOC(=O)COc1ccc2c(c1)CC(NCC(O)c1cccc(Cl)c1)CC2 (configuration not stated)
active: Potency [17] 54.9 µM | Potency [15] 54.9 µM | Potency [16] 54.9 µM | Potency [4] 27.5 µM | Potency [5] 48.9 µM | Potency [13] 21.9 µM
inactive: Potency [3] | Potency [7] | outcome [14] | Potency [9] | Potency [11]

NC(Cc1ccc(F)cc1)C(=O)O (configuration not stated)
inactive: viability change, negative = cytotoxic [1] -1.1% [at 7.04 µM] | activity change, negative = cytotoxicity [2] -0.148% [at 7.04 µM] | viability change, negative = cytotoxic [3] -1.4% [at 8.47 µM] | activation [6] -5.43% [at 8.08 µM] | activity, negative = cytotoxicity [8] -20% [at 6.72 µM] | activity change, negative = cytotoxicity [11] -2.97% [at 8.47 µM] | activity, negative = inhibition [12] -6.6% [at 8.47 µM] | activity change, negative = cytotoxicity [13] -2.35% [at 8.47 µM]
active: Potency [16] 1.87 µM | Potency [4] 2.64 µM

CCC(=O)O[C@]1(C(=O)SCF)[C@H](C)C[C@H]2[C@@H]3C[C@H](F)C4=CC(=O)C=C[C@]4(C)[C@@]3(F)[C@@H](O)C[C@@]21C
inactive: outcome [1] | Potency [15] | outcome [2] | Potency [3] | Potency [4] | Potency [5] | outcome [6] | Potency [8] | outcome [14] | Potency [9] | Potency [11] | Potency [12] | Potency [13]

CCOc1ccc(NS(=O)(=O)c2ccc(N)cc2)nn1
inactive: Potency [17] | Potency [15] | Potency [16] | outcome [2] | Potency [3] | Potency [4] | Potency [5] | outcome [6]

COC(=O)N[C@H](C(=O)N[C@@H](Cc1ccccc1)[C@@H](O)CN(Cc1ccc(-c2ccccn2)cc1)NC(=O)[C@@H](NC(=O)OC)C(C)(C)C)C(C)(C)C
active: Potency [5] 26.6 µM
inactive: outcome [1] | outcome [2] | Potency [3] | Potency [4] | outcome [6] | Potency [7] | outcome [14] | Potency [11] | Potency [12]

O=C(Cl)c1cccc([N+](=O)[O-])c1
inactive: outcome [1] | outcome [2] | Potency [3] | Potency [5] | outcome [6] | Potency [7] | Potency [8] | outcome [14] | Potency [9] | outcome [10] | Potency [11] | Potency [12] | Potency [13]

CN(CCCN1c2ccccc2CCc2ccccc21)CC(=O)c1ccc(Cl)cc1
active: Potency [17] 9.44 µM | Potency [15] 13.3 µM | Potency [16] 13.3 µM | Potency [4] 11.9 µM | Potency [5] 26.6 µM
inactive: Potency [7] | Potency [8] | outcome [14] | Potency [9] | outcome [10] | Potency [11] | Potency [12] | Potency [13]

CO[Si](C)(C)OC
inactive: outcome [1] | outcome [2] | Potency [3] | Potency [4] | Potency [5] | outcome [6] | Potency [7] | Potency [8] | outcome [14] | Potency [9] | outcome [10] | Potency [11] | Potency [12] | Potency [13]

CC(C)(C)c1cccc(O)c1
inactive: outcome [1] | outcome [2] | Potency [18] | outcome [19] | Potency [3] | outcome [20] | Potency [4] | Potency [5] | outcome [6] | Potency [7] | Potency [8] | outcome [14] | Potency [9] | outcome [10] | Potency [11] | Potency [12] | Potency [13]
active: Potency [15] 61.1 µM
